HT1080-NT tox: qHTS for induction of synthetic lethality in tumor cells producing 2HG: qHTS for the HT-1080-NT fibrosarcoma cell line; HT-1080-NT fibrosarcoma viability, CellTiter-Glo ATP luminescence, 48 h; AID 686970, 2013; hit rate 1.6% among 360,000; Potency, µM (doses to about 46.1 µM), for inactives: top-dose activity, negative = less viability, actives largely listed as cytotoxic;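 note: NT is the 2HG producing partner of a matched IDH1 knockdown line; 0% = DMSO-treated cells and -100% = media-only wells without cells; nearly all actives have a fitted effect of over 55% in size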
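Fibrosarcoma NT cells, 750 per well in 5% FBS RPMI, were exposed to compound for 48 hours. Viability: CellTiter-Glo luminescence.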
KB-V1 MDR tox: qHTS assay for MDR1-selective chemotherapeutics: Primary screen using the drug-selected MDR subline cells KB-V1. KB-V1 MDR cells viability, CellTiter-Glo, 72 h. hit rate 3.4% among 400,000. Potency, µM (highest dose often 46.1 µM), hits mostly cytotoxic; note: nearly all actives have a fitted effect of over 60% in size
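Cytotoxicity toward P-gp-expressing KB-V1 cells was determined as loss of CellTiter-Glo luminescence after 72 h at 37 degrees C. Compounds were tested in quantitative HTS format across a concentration range, with curves fitted to normalized data.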
TDP1 cell noCPT: qHTS for Inhibitors of human tyrosyl-DNA phosphodiesterase 1 (TDP1): qHTS in cells in absence of CPT. DT40 Tdp1-/- hTDP1 cells, no CPT, ATP luminescence, 48 h. Potency, µM (titrated, usually from 46.2 µM), inactives show at the top dose activity change, negative = growth inhibition, most hits filed as inhibitors. hit rate 15% among 420,000. AID 686978, 2013; note: nearly all actives have a fitted effect of over 55% in size
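Chicken DT40 Tdp1-/- cells complemented with human TDP1, screened without camptothecin (DMSO vehicle only), 400 cells/well. Compounds pin-transferred, cells incubated at 37 °C for at least 48 hr. Growth read as ATP-dependent luminescence (CellTiter-Glo, 30 min at RT).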
HT1080 IDH1KD tx: qHTS for induction of synthetic lethality in tumor cells producing 2HG: qHTS for the HT-1080-IDH1KD cell line; HT-1080 IDH1 knockdown viability, ATP luminescence, 48 h; Potency, µM (series often up to 46.1 µM), for inactives: at the highest dose activity, negative = toxicity, most hits filed as cytotoxic; hit rate 2% among 360,000; AID 686971, 2013;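 note: 0% = DMSO wells and -100% = cell-free medium wells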
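Using the IDH1-knockdown HT-1080 line run in the same batch and compound series as the NT line, viability after 48 h at 37 °C was determined by CellTiter-Glo luminescence and expressed as % activity.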
KB-3-1 cytotox: qHTS assay for MDR1-selective chemotherapeutics: Primary screen using the parental adenocarcinoma cell KB-3-1; Potency, µM (series often up to 46.1 µM), most hits filed as cytotoxic; hit rate 1.4% among 400,000; KB-3-1 viability, CellTiter-Glo ATP luminescence, 72 h; note: nearly all actives have a fitted effect of over 60% in size
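Multi-concentration cytotoxicity screen in KB-3-1 cells grown in DMEM lacking phenol red with 10% FBS. After 72 h at 37 °C with compound, ATP-dependent luminescence was recorded.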
DT40 TDP1 CPT: qHTS for Inhibitors of human tyrosyl-DNA phosphodiesterase 1 (TDP1): qHTS in cells in presence of CPT; chicken DT40 Tdp1-/-;hTDP1 cells + 20 nM CPT, ATP luminescence, 48 h; Potency, µM (titrated, usually from 46.2 µM), for inactives: at the top dose activity change, negative = growth inhibition, actives largely listed as inhibitors; hit rate 12% among 420,000; note: nearly all actives have a fitted effect of over 55% in size
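Chicken DT40 Tdp1-/- cells stably complemented with human TDP1 were seeded at 400 cells/well in medium containing 20 nM camptothecin, exposed to pin-transferred compounds, and grown at 37 °C for at least 48 hr. Viability was read as ATP luminescence.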
The depositor's hits bear a star; i = inactive; ? = inconclusive; · = no result shown. The list is not random: actives were taken first. Their share in the collection is about 19%. Calls come from the whole dose curve; as a rule, active = well fitted curve in the direction sought with a large enough effect; inconclusive = small, poorly fitted or top-dose-only effect, or another doubt; inactive = no such curve, though single readings can be large; an effect the other way counts as inactive or inconclusive. Unless noted, % is set by controls: 0 for no effect and ±100 for the full control effect; potency is the fitted concentration of half-maximal effect.

SMILES	HT1080-NT tox	KB-V1 MDR tox	TDP1 cell noCPT	HT1080 IDH1KD tx	KB-3-1 cytotox	DT40 TDP1 CPT
COc1ccc(CCNc2ncnc3[nH]ncc23)cc1OC	?	i	14.6µM*	-2.1%	i	14.6µM*
CC(=O)c1cc(-c2ccc(F)cc2)n(CCC(=O)NC2CCCCC2)c1C	·	i	?	·	i	?
COc1ccc(N(CC(=O)Nc2cc(C)ccc2C)S(=O)(=O)c2c(C)nn(C)c2C)cc1	-8.7%	i	25.9µM*	-11.0%	i	?
C/C(=N\NC(=O)C1(C)CC1(Br)Br)c1ccc(NC(=O)C2CCC2)cc1 (stereo unspecified)	?	?	?	?	20.6µM*	18.4µM*
COc1ccc(-c2nn(-c3cccc(F)c3)c3c2cnc2cc(OC)c(OC)cc23)cc1	·	i	?	·	i	?
COc1ccc(C(=O)Nc2ccc3c(c2)nc(CCNC(=O)c2ccco2)n3C)cc1	-0.2%	i	?	-14.4%	?	-12.5%
O=C(COc1ccc(-n2cnnn2)cc1)Nc1cc(Cl)cc(Cl)c1	?	i	?	?	?	-22.3%
COc1ccc(CCNC(=O)c2cc(COc3c(C)cccc3C)on2)c(OC)c1	0.0%	·	-26.8%	12.5%	·	23.1µM*
Cc1onc(-c2ccccc2)c1C(=O)N1CCN(c2ccccc2)CC1	3.9%	?	?	5.0%	i	?
C[C@@H]1CN([C@H](C)CO)C(=O)c2cc(NC(=O)Nc3ccc(F)cc3)ccc2O[C@@H](C)CCCCO[C@H]1CN(C)S(=O)(=O)c1ccc(Cl)cc1	-25.8%	i	?	-19.8%	i	25.9µM*
CCOC(=O)c1nc(NCc2ccccc2)c2ccccc2n1	4.3%	i	?	0.7%	i	?
CC1CCCN(CC(O)COc2ccc(-c3ccccc3)cc2)C1 (stereo unspecified)	18.4µM*	i	?	?	?	?
CC(=O)N/C(=C/C(C)C)c1ccccc1	10.7%	i	2.0%	-2.7%	i	4.7%
Cc1ccc(-c2cn3c(n2)sc2cc(C(=O)NCc4cccs4)ccc23)cc1	·	i	20.6µM*	·	i	14.6µM*
CCOC(=O)c1ccc(N2CCN(c3cc(C)ccc3C)CC2)c(NC(=O)Nc2ccccc2)c1	·	·	2.91µM*	·	·	5.8µM*
O=C(CSc1nc2ccccc2c(=O)n1Cc1ccco1)N1CCCCCC1	-20.8%	18.4µM*	?	?	?	20.6µM*
COc1ccc(NC(=O)N(C)C[C@@H]2OCc3ccccc3-c3c(n(C)c4ccccc34)C(=O)N([C@H](C)CO)C[C@H]2C)c(OC)c1	-23.5%	i	?	-20.6%	?	14.6µM*
CCN(CC)c1ccc(C=Nc2ccccc2C)c(O)c1	-0.5%	?	9.1%	0.1%	i	0.1%
CCCSCCCNC(=O)c1ccc2c(c1)sc1nc(-c3ccc(OCC)cc3)cn12	·	i	?	·	i	?
CCCc1c(C)nn(C(=O)/C(C#N)=N/Nc2ccccc2[N+](=O)[O-])c1C	3.2%	?	-20.9%	-7.9%	i	-5.4%
Cc1ccc(-c2nnc(Nc3cccc(Br)c3)c3ccccc23)cc1S(=O)(=O)N1CCCCC1	·	i	-23.7%	·	i	-25.3%
CCOC(=O)c1ccccc1NC(=O)Cn1cc(C(=O)c2cccc(OC)c2)c(=O)c2ccc(C)nc21	·	i	0.9%	·	i	-4.9%
Fc1ccc(-n2ncc3c(N4CCN(Cc5ccccc5)CC4)ncnc32)cc1	·	i	-21.3%	·	i	-12.3%
CC(/C=C/c1ccco1)=N/NC(=O)CNc1ccccc1C	-2.1%	i	-11.0%	-1.4%	i	4.0%
O=C1C(Nc2ccc(O)cc2)=C/C(=N/S(=O)(=O)c2cccs2)c2ccccc21	2.31µM*	13µM*	1.46µM*	1.46µM*	3.26µM*	1.16µM*
SMILES	HT1080-NT tox	KB-V1 MDR tox	TDP1 cell noCPT	HT1080 IDH1KD tx	KB-3-1 cytotox	DT40 TDP1 CPT
COc1ccc(CCNC(=O)Cc2ccc(OCc3ccccc3)c(OC)c2[N+](=O)[O-])cc1OCc1ccccc1	-0.5%	2.59µM*	8.2µM*	0.4%	?	23.1µM*
CCCC1=[N+](CC(=O)c2ccccc2)CCn2cccc21	4.7%	?	25.9µM*	-5.7%	i	23.1µM*
O=C(CCCc1nc(-c2ccc(Cl)cc2)no1)NC1CCCC1	?	?	8.2µM*	-20.9%	?	8.2µM*
CC(CCl)n1c(=O)c2ccccc2n1C(=O)c1ccccc1 (stereo unspecified)	0.8%	i	?	-17.7%	i	-20.6%
COc1ccc2oc(=Nc3cc(F)ccc3F)c(C(N)=O)cc2c1	?	?	4.61µM*	?	7.31µM*	4.11µM*
Cc1cc(C)c2c(c1)[C@@H]1C=CC[C@@H]1[C@H](c1ccc(S(=O)(=O)N3CCOCC3)cc1)N2	3.5%	i	18.4µM*	4.4%	i	16.4µM*
CCc1nc(-c2cc(S(=O)(=O)N3CCN(c4ccccc4)CC3)ccc2OC)no1	·	i	5.4%	·	i	2.5%
OC1CCCN(CC(O)COc2ccc(-c3ccccc3)cc2)C1 (stereo unspecified)	?	?	23.1µM*	?	i	?
COc1ccc(NC(=O)C2Cc3c(-c4ccccc4)ccnc3O2)cc1OC (stereo unspecified)	-11.7%	?	4.61µM*	?	16.4µM*	?
CCc1ccc(OCC(=O)NCc2nc(-c3cccc(C)c3)no2)c(Br)c1	·	?	-26.4%	·	i	-28.6%
Cc1oc(-c2ccc(Cl)cc2)nc1CN1CCC(C(=O)NCc2ccco2)CC1	-25.3%	9.2µM*	?	-1.8%	i	-23.3%
CC(=O)c1ccc(NC(=O)CCCc2nc(-c3cccc(C)c3)no2)cc1	·	i	20.6µM*	·	i	-29.3%
c1ccc(CNc2ncnc3nc(N4CCOCC4)[nH]c23)cc1	·	i	-17.4%	·	?	?

Source: PubChem (National Center for Advancing Translational Sciences (NCATS))
